Only some compounds are listed: those with a hit (about 2.4% of all), similar ones and a draw of the others.
D2 PAM-1: Beta-Arrestin HTS for Positive Allosteric Modulators of the Human D2 Dopamine Receptor: Potentiators. DiscoveRx D2 beta-arrestin cells, luminescence, 90 min; 100% = 57 uM dopamine signal. potentiation, % (test concentration not listed). 360,000 compounds, 0.23% hits. AID 624464, 2012; in the data active means potentiation above about 50%; inconclusive means mostly about 30% to 49%
Target sequence (P14416 whole entry, looked up): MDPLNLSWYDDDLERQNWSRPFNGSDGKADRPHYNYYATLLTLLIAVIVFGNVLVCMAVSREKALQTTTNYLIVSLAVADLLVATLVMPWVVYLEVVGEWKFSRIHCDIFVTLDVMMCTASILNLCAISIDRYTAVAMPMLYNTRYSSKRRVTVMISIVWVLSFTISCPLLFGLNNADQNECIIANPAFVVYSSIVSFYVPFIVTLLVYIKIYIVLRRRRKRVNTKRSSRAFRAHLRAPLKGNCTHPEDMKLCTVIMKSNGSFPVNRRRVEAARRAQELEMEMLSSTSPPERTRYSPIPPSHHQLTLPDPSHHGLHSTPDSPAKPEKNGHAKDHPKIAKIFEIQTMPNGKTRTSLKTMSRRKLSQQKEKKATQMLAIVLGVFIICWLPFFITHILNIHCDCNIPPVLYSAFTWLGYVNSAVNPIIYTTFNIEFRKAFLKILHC
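D2 cells co-treated with compound plus 50 nM dopamine (EC20) for 90 min at 37 deg C to detect potentiation. Beta-arrestin recruitment was read as enzyme-fragment luminescence after 1 h at ambient temperature. Full response was set by 57 uM dopamine.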
D2 antag: HTS Assay for Allosteric Antagonists of the Human D2 Dopamine Receptor: Primary Screen for Antagonists | D(2) dopamine receptor (Homo sapiens), P14416 | HEK293 TREx D2 cells, calcium flux, dopamine EC80 | inhibition, % at 10 µM | 340,000 compounds, 2% hits | AID 485344, 2010; in the data active means inhibition above about 30%; inactive means below that, where a call was filed; further: 0% is about no effect
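Tetracycline-induced HEK293 TREx cells expressing D2 receptor forced-coupled to calcium signalling, loaded with no-wash calcium dye. Compounds added and calcium flux read 180 s, then dopamine added at EC80 and read a further 180 s.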
D2 ag-1: Beta-Arrestin HTS for Positive Allosteric Modulators of the Human D2 Dopamine Receptor: Agonists. D(2) dopamine receptor (Homo sapiens), P14416. DiscoveRx PathHunter D2 beta-arrestin, luminescence, 90 min; 100% = 57 uM dopamine signal. activation, % (test concentration not listed). 360,000 compounds, 0.084% hits; in the data active means activation above about 40%; inconclusive means between about 15% and that limit
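DiscoveRx PathHunter D2 beta-arrestin cells (2,100/well) attached overnight, then compound-stimulated 90 min at 37 C in HBSS/10 mM HEPES/0.1% Tween-20 buffer; beta-galactosidase complementation read by luminescence after 1 h at ambient temperature. Dopamine 57 uM final (EC100) as control.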
D2 ag-2: HTS Assay for Allosteric Agonists of the Human D2 Dopamine Receptor: Primary Screen for Agonists | HEK293 T-REx D2 cells, calcium flux agonist mode | D(2) dopamine receptor (Homo sapiens), P14416 | activation, % at 2 µM | 340,000 compounds, 0.53% hits;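 active means activation over 3 SD above normal in the single-dose calcium agonist read, cut at about 30% in these data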; further: 0% is about no effect
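Tetracycline-induced HEK293 Trex cells with D2 receptor force-coupled to calcium signaling, plated overnight at 30 C and loaded with no-wash calcium dye. Calcium flux read kinetically for 180 s after compound addition; responses flag agonists.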
D2 PAM-2: HTS Assay for Positive Allosteric Modulators of the Human D2 Dopamine Receptor: Primary Screen for Potentiators | HEK293 T-REx D2, calcium flux, EC20 dopamine potentiation | D(2) dopamine receptor (Homo sapiens), P14416 | potentiation, % at 10 µM | 340,000 compounds, 0.34% hits;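 active means potentiation over 3 SD above the plate norm, cut at about 30% in these data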; further: 0% is about no effect
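Potentiation of an EC20 dopamine calcium response measured kinetically over 180 s, after a preceding 180 s compound-only read flagging agonists. Cells: inducible Hek293 Trex D2 line, 4000/well, cultured overnight at 30 C before dye loading.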
D3 arrestin ag: qHTS of D3 Dopamine Receptor Agonist: D3 Dopamine Receptor B-arrestin Agonist Confirmatory Assay; DiscoveRx D3 beta-arrestin cells, luminescence, 90 min; shares compounds with D2 ag-2; 2,300 compounds, 4% hits; Potency, µM (titrated, usually from 76.9 µM), for the others: at the highest dose activation, usual class: activators;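 further: potency means the concentration at half of the fitted maximal effect; 100% = dopamine control response; nearly all actives have a fitted effect of over 70% in size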
D2 ag-3: qHTS of D3 Dopamine Receptor Agonist: D2 Dopamine Receptor B-arrestin Agonist Counterscreen; Potency, µM (series often up to 76.9 µM), for the others: top-dose activation, hits mostly activators; DiscoveRx PathHunter D2 beta-arrestin, luminescence, 90 min; response scale: percent relative to full dopamine signal; AID 720507, 2013; 2,300 compounds, 5.9% hits; shares compounds with D2 ag-2; further: potency means the concentration at half of the fitted maximal effect; % of control where 0% means no effect; nearly all actives have a fitted effect of over 70% in size
* hit, by the source's call. Unless noted, the call rests on the fitted dose curve; in most records, active means well fitted activation curve with a large enough effect; inconclusive means small, poorly fitted or top-dose-only effect; inactive means flat fitted curve, though single readings scatter.

How did N#CN=C(c1ccccc1)c1ccccc1 do in these assays?
D2 PAM-1: -3.5; D2 antag: 7.3; D2 ag-1: -0.1; D2 ag-2: 0.5; D2 PAM-2: 0.9

How did COc1ccc(/C=C2/C(=O)N(c3ccccc3)N=C2C)cc1OC do in these assays?
D2 PAM-1: -2.4; D2 antag: -9.6; D2 ag-1: -2.5; D2 ag-2: -0.2; D2 PAM-2: 13.2

How did Cc1ccc(NC(=O)C[n+]2cc(-c3ccccc3)n3c2CCC3)c(C)c1 do in these assays?
D2 PAM-1: -5.1; D2 antag: 65.4*; D2 ag-1: 0.6; D2 ag-2: 81.2*; D2 PAM-2: -20.1; D3 arrestin ag: -23.3%; D2 ag-3: 0.1%

Results for Cc1cccc(C)c1NC(=O)CN1CCN(C(=O)CN2C(=O)NC3(CCCCC3C)C2=O)CC1 (configuration not stated) ?
D2 PAM-1: 4.6; D2 antag: 19.6; D2 ag-1: 0.7; D2 ag-2: 40.3*; D2 PAM-2: -16.7; D3 arrestin ag: 3.7%; D2 ag-3: 6.2%

What do the screens show for `COC(=O)c1ccc(C2C(Oc3ccccc3)C(=O)N2CCc2ccc(OC)c(OC)c2)cc1` (configuration not stated)?
D2 PAM-1: 0.8; D2 antag: -11.1; D2 ag-1: 2.9; D2 ag-2: 0.1; D2 PAM-2: 19.3

How did CN(C)C=NC(=O)c1cc(C(=O)c2ccc(F)cc2)c[nH]1 do in these assays?
D2 PAM-1: -4.5; D2 antag: 5.4; D2 ag-1: -0.9; D2 ag-2: -0.1; D2 PAM-2: -0.6

What do the screens show for `CCc1ccc2oc(-c3cc(NC(=O)c4cccnc4)cc(C)c3O)nc2c1`?
D2 ag-2: 0.0; D2 PAM-2: -3.5

How did COc1ccc(/C=N/NC(=O)c2nnn(-c3nonc3N)c2CN(C)C2CCCCC2)cc1 do in these assays?
D2 PAM-1: -27.0; D2 antag: -2.9; D2 ag-1: -0.6; D2 ag-2: 55.6*; D2 PAM-2: -17.9; D3 arrestin ag: -0.1%; D2 ag-3: -4.4%

What do the screens show for `S=C(NCc1cccnc1)Nc1ccc2c(c1)OCO2`?
D2 PAM-1: -10.0; D2 antag: 1.2; D2 ag-1: -1.2; D2 ag-2: -0.5; D2 PAM-2: 3.5

What do the screens show for `CCc1ccc(OCC(O)CN2CCN(c3ccccn3)CC2)cc1` (configuration not stated)?
D2 PAM-1: 5.7; D2 antag: -4.4; D2 ag-1: inconclusive; D2 ag-2: 79.7*; D2 PAM-2: -36.0; D3 arrestin ag: inconclusive; D2 ag-3: inconclusive

How did Cc1cccc(NC(=O)c2nc[nH]c2C(=O)NCc2ccccc2)c1 do in these assays?
D2 PAM-1: -7.0; D2 antag: -6.6; D2 ag-1: -4.3; D2 ag-2: -0.3; D2 PAM-2: -11.2; D3 arrestin ag: -5.1%; D2 ag-3: -4.4%

How did CCc1ccc(-n2c(=O)c3c(C)c(C(=O)N(C)C)sc3n(CC(=O)NCC3CCCO3)c2=O)cc1 (configuration not stated) do in these assays?
D2 PAM-1: -5.4; D2 antag: -8.5; D2 ag-1: 1.9; D2 ag-2: -1.1; D2 PAM-2: -1.9

Results for O=C(CCNC(=O)c1ccc(Cl)cc1)NCCCN1CCOCC1 ?
D2 PAM-1: -1.3; D2 antag: -18.4; D2 ag-1: -2.9; D2 ag-2: -0.2; D2 PAM-2: -9.5; D3 arrestin ag: -5.8%; D2 ag-3: -5.5%
